Experimental data: the supplement of paper PMC10646978
± gives the standard deviation.

Legend:
Conditions in all cases: modulator concentration 10 µM
[1] = tested on: RAW-Dual (murine macrophage reporter line); assay: NF-kB reporter (SEAP) activity fold change vs agonist alone; higher = enhanced NF-kB activity
Method in brief: (§1)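 Overnight stimulation with a PRR agonist followed pre-incubation for 1 hour at 37 °C with compound at 10 μM final. This was done in RAW-Dual murine macrophage reporter cells seeded at 50 000 per well in 384-well plates. NF-κB (SEAP, QUANTI-Blue absorbance at 620 nm) and IRF (Lucia luciferase, QUANTI-Luc luminescence) were read from the supernatant. Each reporter's fold change relative to the mean agonist-only control on the same plate was averaged over replicate plates.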

[2] = tested on: RAW-Dual (murine macrophage reporter line); assay: IRF reporter (Lucia luciferase) activity fold change vs agonist alone; higher = enhanced IRF activity
Method in brief: as §1

[3] = tested on: RAW-Dual (murine macrophage reporter line); assay: viability score (confluency relative to resting cells, overnight) (fraction); higher = more viable, active = viable (0.7 or more)
Method in brief: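 RAW-Dual macrophages in 384-well plates were incubated overnight with compound, final concentration 10 μM. Confluency images from IncuCyte were processed in IncuCyte software into two masks covering all imaged wells. The viability score is each well's confluency relative to resting cells, and a compound met the cutoff when both masks exceeded 70% of resting cells.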

[4] = agonist: CpG ODN 1826 0.5 ug/mL

Row | Structure (SMILES) | NF-kB reporter [1, 4] | NF-kB reporter ([1]; agonist: LPS 0.1 ug/mL) | NF-kB reporter ([1]; agonist: MPLA […]) | IRF reporter ([2]; agonist: 3'3'-cGAMP 10 ug/mL) | IRF reporter ([2]; agonist: LPS 0.1 ug/mL) | IRF reporter ([2]; agonist: MPLA […]) | viability score [3]
1 | CC1(C)CC(=O)C2=C(C1)OC(N)=C(C#N)C2c1ccccc1C(F)(F)F (configuration not stated) | 1.01 ± 0.073 | 1.09 ± 0.074 | 1.06 ± 0.14 | 0.999 ± 0.059 | 1.22 ± 0.086 | 1.26 ± 0.29 | 0.994 (active)
2 | COc1cc(O)c(C(=O)Nc2nc(C(=O)NCCN(C(C)C)C(C)C)cs2)cc1OC | 1.25 ± 0.33 | 1.01 ± 0.073 | 1.13 ± 0.087 | 0.997 ± 0.038 | 0.907 ± 0.1 | 0.973 ± 0.18 | 0.994 (active)
3 | O=c1oc2cc(O)ccc2s1 | 1.11 ± 0.088 | 1.02 ± 0.07 | 1.02 ± 0.026 | 0.911 ± 0.05 | 0.962 ± 0.067 | 0.827 ± 0.074 | 1 (active)
4 | O=C1c2ccccc2-c2nc3ccccc3n21 | 0.969 ± 0.17 | 1.24 ± 0.11 | 1.14 ± 0.12 | 0.983 ± 0.033 | 1.05 ± 0.21 | 1.28 ± 0.16 | 0.856 (active)
5 | COc1ccc(-c2oc3ccc(OC)cc3c2C(=O)Nc2ccccc2Cl)cc1 | 0.872 ± 0.051 | 1.05 ± 0.11 | 1.42 ± 0.041 | 0.756 ± 0.052 | 0.865 ± 0.062 | 1.84 ± 0.28 | 1 (active)
6 | O=C(O)c1cc(O)c2ccccc2n1 | 1.23 ± 0.3 | 1.13 ± 0.11 | 1 ± 0.064 | 1.01 ± 0.057 | 1.21 ± 0.14 | 1.38 ± 0.14 | 0.991 (active)
7 | CC(C(=O)O)c1ccc2c(c1)[nH]c1ccc(Cl)cc12 (configuration not stated) | 0.96 ± 0.15 | 1.13 ± 0.24 | 0.879 ± 0.064 | 0.937 ± 0.054 | 1.19 ± 0.2 | 1.05 ± 0.16 | 1 (active)
8 | COc1cccc(S(=O)(=O)N2CCCC(c3nnc(C(F)(F)F)o3)C2)c1 (configuration not stated) | 0.892 ± 0.039 | 1.08 ± 0.09 | 1.03 ± 0.06 | 0.885 ± 0.041 | 1.11 ± 0.27 | 1.3 ± 0.36 | 1.02 (active)
9 | Cn1c(=O)cc(N2CCC[C@@H](N)C2)n(Cc2cc(F)ccc2C#N)c1=O | 0.989 ± 0.074 | 1.02 ± 0.055 | 1.02 ± 0.044 | 0.225 ± 0.013 | 0.971 ± 0.061 | 0.886 ± 0.082 | 1 (active)
10 | COc1ccc2c3c1O[C@H]1C[C@@H](O)C=C[C@@]31CCN(C)C2 [Prestw-588] | 1.13 ± 0.077 | 1.07 ± 0.091 | 0.95 ± 0.038 | 0.997 ± 0.056 | 0.987 ± 0.046 | 0.923 ± 0.16 | 0.998 (active)
11 | CCCOc1ccc(C=C2SC(N3CCN(c4ccccc4C)CC3)=NC2=O)cc1 | 1.06 ± 0.079 | 0.989 ± 0.078 | 0.975 ± 0.061 | 0.954 ± 0.049 | 0.988 ± 0.051 | 0.968 ± 0.14 | 1 (active)
12 | O=C(c1cc2nc(-c3ccccc3)cc(-c3ccccc3)n2n1)N1CCCCCC1 | 0.999 ± 0.081 | 1.16 ± 0.077 | 0.976 ± 0.065 | 0.965 ± 0.035 | 1.37 ± 0.19 | 1.12 ± 0.078 | 1.02 (active)
13 | COCC(C)(CNS(=O)(=O)c1ccccc1Br)OC (configuration not stated) | 0.978 ± 0.091 | 1.13 ± 0.091 | 0.933 ± 0.1 | 0.982 ± 0.049 | 1.07 ± 0.11 | 1.06 ± 0.18 | 0.993 (active)
14 | NC(=O)CN1C(=O)C2C3c4ccccc4C(c4ccccc43)C2C1=O (configuration not stated) | 1.1 ± 0.083 | 0.962 ± 0.073 | 0.965 ± 0.036 | 0.938 ± 0.065 | 0.946 ± 0.092 | 0.976 ± 0.15 | 0.995 (active)
15 | CC(C)Oc1ccc(C(=O)N2CCC(c3ccccc3)S(=O)(=O)CC2)cn1 (configuration not stated) | 1.06 ± 0.08 | 0.861 ± 0.13 | 0.998 ± 0.052 | 0.921 ± 0.054 | 1.03 ± 0.049 | 0.968 ± 0.13 | 0.989 (active)
16 | COCC(=O)N1CCC2(CC1)NC(=O)N(Cc1ccc(Cl)cc1)C2=O | 0.764 ± 0.18 | 1.05 ± 0.075 | 1.05 ± 0.091 | 0.995 ± 0.05 | 1.02 ± 0.12 | 1.15 ± 0.28 | 1 (active)
17 | CCOc1ccccc1OCCCCOc1cccc(C)c1 | 0.871 ± 0.064 | 0.936 ± 0.071 | 0.995 ± 0.028 | 0.996 ± 0.12 | 0.878 ± 0.13 | 0.96 ± 0.29 | 0.998 (active)
18 | CC(=C(C#N)C(=O)NCc1ccccc1)N(C)C | 0.808 ± 0.077 | 0.883 ± 0.1 | 1.08 ± 0.11 | 0.966 ± 0.045 | 1.22 ± 0.1 | 1.26 ± 0.17 | 1.02 (active)
19 | CN(C)c1ccc(O)c2c1C[C@H]1C[C@H]3[C@H](N(C)C)C(O)=C(C(N)=O)C(=O)[C@@]3(O)C(O)=C1C2=O.Cl | 0.96 ± 0.072 | 0.927 ± 0.052 | 0.959 ± 0.03 | 1.36 ± 0.37 | 1.04 ± 0.14 | 1.09 ± 0.17 | 0.999 (active)
20 | CCOC(=O)C1=C(C)NC(=S)NC1c1cccc(C)c1 (configuration not stated) | 0.93 ± 0.097 | 1.09 ± 0.097 | 1.05 ± 0.037 | 0.712 ± 0.17 | 0.944 ± 0.045 | 0.835 ± 0.057 | 0.975 (active)
21 | Cc1cccc(CSc2nn3c(=O)c(C)nnc3s2)c1 | 1.06 ± 0.086 | 0.937 ± 0.1 | 0.907 ± 0.085 | 0.925 ± 0.031 | 1.25 ± 0.2 | 1.26 ± 0.25 | 1.01 (active)
22 | CCOC(=O)c1ccc(NC(=O)c2sc(NC(=O)c3cc(OC)c(OC)c(OC)c3)c(C(=O)OCC)c2C)cc1 | 1 ± 0.095 | 1.02 ± 0.079 | 0.895 ± 0.058 | 0.969 ± 0.025 | 1.53 ± 0.25 | 1.14 ± 0.12 | 1.01 (active)
23 | O=C(C=Cc1cc([N+](=O)[O-])ccc1O)c1ccc(Cl)cc1 | 0.614 ± 0.052 | 0.81 ± 0.046 | 1.26 ± 0.21 | 0.496 ± 0.023 | 1.28 ± 0.074 | 1.25 ± 0.11 | 0.983 (active)
24 | Cl.Cl.NC1=NN(c2ccc(N)cc2)CC1 | 0.251 ± 0.043 | 1 ± 0.084 | 0.991 ± 0.13 | 0.763 ± 0.035 | 1.34 ± 0.28 | 1.22 ± 0.15 | 1 (active)
25 | COC(=O)C=C1SC(Nc2ccc(Cl)c(Cl)c2)=NC1=O | 1.13 ± 0.081 | 0.966 ± 0.091 | 0.968 ± 0.035 | 0.988 ± 0.11 | 0.982 ± 0.11 | 0.966 ± 0.23 | 0.994 (active)
26 | CC(=O)N1CCc2ccc(NC(=O)C3(c4ccccc4)CCOCC3)cc2C1 | 0.91 ± 0.063 | 1 ± 0.082 | 1.4 ± 0.075 | 1.22 ± 0.06 | 1.28 ± 0.24 | 1.31 ± 0.54 | 0.979 (active)
